Calls of active or inactive are those of the source. How the source made its calls: active means hit-call score of the fitted dose curve at least 0.9, where 1 is the maximum; inactive means score below 0.9.

Read-out in this test: Monokine induced gamma interferon (MIG), CXCL9 (gene 4283)
Description: BSK_BE3C_MIG: BioMAP Diversity Plus: BE3C Assay for Monokine induced gamma interferon (MIG) Biomarker Activity (AID 2283035). The following applies: primary human bronchial epithelial cells; actives raise or lower the signal. The procedure:
BSK_BE3C is a cell-based, multiplexed-readout assay that uses bronchial epithelial cell, a human lung primary cell, with measurements taken at 24 hours after chemical dosing in a 96-well plate.BSK_BE3C_MIG is an assay component measured in the BSK_BE3C assay. It measures MIG antibody related to regulation of gene expression using ELISA technology.Data from the assay component BSK_BE3C_MIG was analyzed into 1 assay endpoint. This assay endpoint, BSK_BE3C_MIG, was analyzed with bidirectional fitting relative to DMSO as the negative control and baseline of activity. Using a type of binding reporter, gain or loss-of-signal activity can be used to understand changes in the signaling as they relate to the gene CXCL9. Furthermore, this assay endpoint can be referred to as a primary readout, because this assay has produced multiple assay endpoints where this one serves a signaling function. To generalize the intended target to other relatable targets, this assay endpoint is annotated to the cytokine intended target family, where the subfamily is chemotactic factor.
The levels of cell surface (or secreted, indicated by the prefix "s") biomarker endpoints were measured by ELISA. Overt cytotoxicity to cells in confluent adherent cultures (all systems other than the BT system) was assessed by measuring total protein levels using sulforhodamine B (SRB) staining in parallel cultures at the time of biomarker measurements, indicated as SRB endpoints. For proliferation assays for adherent cell types, individual cell types are cultured at sub-confluence and relative cell numbers quantified by SRB staining at time points optimized for each system (48 h: 3C and CASM3C systems; 72 h: BT and HDF3CGF systems; 96 h: SAg system). SRB was performed by staining cells with 0.1% SRB after fixation with 10% TCA and reading wells at 560 nm.Viability and proliferation of PBMC (T cells) was quantified by Alamar Blue reduction for the SAg and BT systems. For PBMC viability (referred to as PBMC Cytotoxicity within the assay endpoint names), cells were plated (75,000/well in a 96-well plate) and then chemical samples added for 1 h before addition of activators, SEB and TSST-1 (20 ng/mL final concentration each). Cells were incubated for 90 h. Then, Alamar Blue (20 uL/well) (Invitrogen, Cat DAL1100) was added for 6 h, and the plates were read with a fluorescence microplate reader at 546/580 nm (excitation/emission). For PBMC proliferation, cells were plated and activated as above but incubated for only 16 h prior to addition of Alamar Blue. Plates were read after 6 h.
As to `COC(=O)c1c(Cl)nn(C)c1S(=O)(=O)NC(=O)Nc1nc(OC)cc(OC)n1`, the result was inactive.

For `O=C(c1ccccc1)C1CCCCC1`, the result was inactive. As to `COC(=O)CSc1cc(N=c2sc(=O)n3n2CCCC3)c(F)cc1Cl`, the result was inactive. On to `O=C(O)C1(C(=O)Nc2ccc(Cl)cc2Cl)CC1`, for which the result was inactive.

As for `c1ccc2[nH]c(-c3cscn3)nc2c1`, the result was inactive.

With `COCCO`, the result was inactive. With `COc1nc(C)nc(NC(=O)NS(=O)(=O)c2ccccc2OCCCl)n1`, the outcome was inactive.

Take `CCOC(=O)c1ccc(O)cc1`: the outcome was inactive. Turning to `O=C(c1ccc(O)cc1O)c1ccc(O)cc1O`, the result was inactive. On to `CCOC(=O)C(C)Oc1ccc(Oc2cnc3cc(Cl)ccc3n2)cc1` (stereo not given), for which the outcome was inactive. Regarding `OB(O)O`, the outcome was inactive.

For the compound `CCCCC(CC)CN1C(=O)C2C3C=CC(C3)C2C1=O` (stereo not given), the outcome was inactive. Take `C[C@]12CC[C@@H]3c4ccc(O)cc4C[C@@H](CCCCCCCCCS(=O)CCCC(F)(F)C(F)(F)F)[C@H]3[C@@H]1CC[C@@H]2O` (stereo not given in full): the result was inactive. With `CCOC(=O)C(C)Oc1ccc(Oc2nc3ccc(Cl)cc3o2)cc1` (stereo not given), the outcome was inactive. Still for that read-out and setting: to `CCCOC(=O)NCCCN(C)C` belongs “inactive”; to `C=CCOC(Cn1ccnc1)c1ccc(Cl)cc1Cl` (stereo not given), “inactive”. Still for that read-out and setting: the same measure for `N[C@@H](Cc1cc(I)c(Oc2ccc(O)c(I)c2)c(I)c1)C(=O)O`: “inactive”; for `CC(=O)S[C@@H]1CC2=CC(=O)CC[C@]2(C)[C@H]2CC[C@@]3(C)[C@@H](CC[C@@]34CCC(=O)O4)[C@H]12`: “inactive”; for `CCCCOC(=O)C(C)Oc1ccc(Oc2ccc(C(F)(F)F)cn2)cc1` (stereo not given): “inactive”. Consider `C#C[C@]1(O)CC[C@H]2[C@@H]3CCC4=CC(=O)CC[C@@H]4[C@H]3CC[C@@]21CC`, for which the result was inactive. Take `CC(C)(c1ccc(O)cc1)c1ccc(O)cc1`: the result was inactive. For `S=C(S)NCCNC(=S)S.[Mn+2].[S-]C([S-])=NCCN=C([S-])[S-].[Zn+2]`, the result was inactive. `COC(=O)c1ccccc1C(=O)O`: the outcome was inactive.

Turning to `COC(=O)c1ccc(I)cc1S(=O)(=O)NC(=O)Nc1nc(C)nc(OC)n1`, the outcome was inactive. What is called AC50 is the concentration at which the activity in the assay is half-maximal. Regarding `Oc1ccc(C(c2ccc(O)cc2)C(Cl)(Cl)Cl)cc1`, the AC50 was 34.7 µM (active). On to `COc1c(Cl)ccc(Cl)c1C(=O)O`, for which the result was inactive. Still for that read-out and setting: to `CCN(CC)C(=O)c1cccc(C)c1` belongs “inactive”; to `CCC(O)=C1C(=O)CC(C(=O)O)CC1=O` (stereo not given), “inactive”. Turning to `CCN(Cc1c(F)cccc1Cl)c1c([N+](=O)[O-])cc(C(F)(F)F)cc1[N+](=O)[O-]`, the outcome was inactive. Consider `C#CCOC(=O)[C@@H](C)Oc1ccc(Oc2ncc(Cl)cc2F)cc1`, for which the outcome was inactive. Consider `CCCCCOC(=O)COc1cc(N2C(=O)C3=C(CCCC3)C2=O)c(F)cc1Cl`, for which the result was inactive.

For the compound `CC(C)(C)[C@@H](O)[C@@H](Cc1ccc(Cl)cc1)n1cncn1`, the result was inactive.

In the case of `CCOC(=O)COc1cc(-n2ncc(C(F)(F)F)c(C)c2=O)c(F)cc1Cl`, the result was inactive. For `C[C@]12C[C@H](O)[C@H]3[C@@H](CCC4=CC(=O)CC[C@@]43C)[C@@H]1CC[C@@H]2C(=O)CO`, the result was inactive. Consider `COC(=O)c1ccc(CNS(C)(=O)=O)cc1S(=O)(=O)NC(=O)Nc1nc(OC)cc(OC)n1`, for which the outcome was inactive. Consider `CCCCCCC(C)OC(=O)COc1nc(F)c(Cl)c(N)c1Cl` (stereo not given), for which the outcome was inactive. As to `CCOC(=O)NCCOc1ccc(Oc2ccccc2)cc1`, the result was inactive.

Turning to `CCNc1nc(N)nc(Cl)n1`, the result was inactive.

As for `CC(=O)[C@H]1CC[C@H]2[C@@H]3CCC4=CC(=O)CC[C@]4(C)[C@H]3CC[C@]12C`, the outcome was inactive.

As to `CN(C)C(=O)Nc1ccc(Cl)c(Cl)c1`, the outcome was inactive.

The record behind these values is PubChem BioAssay (EPA / NIEHS).
